# High-throughput results (PubChem)
# D1 allo mod = D1 dopamine receptor (human) allosteric modulation; 5.9% of 58,000 active; HEK293 D1, CRE-luciferase, dopamine EC30 potentiation; actives deviate in either direction; B-score at 10 µM; AID 641;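 active means luminescence count or its row- and column-corrected plate score outside the 99.7% band of the plate's sample wells, on either side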
# Target sequence (P21728 whole entry, looked up): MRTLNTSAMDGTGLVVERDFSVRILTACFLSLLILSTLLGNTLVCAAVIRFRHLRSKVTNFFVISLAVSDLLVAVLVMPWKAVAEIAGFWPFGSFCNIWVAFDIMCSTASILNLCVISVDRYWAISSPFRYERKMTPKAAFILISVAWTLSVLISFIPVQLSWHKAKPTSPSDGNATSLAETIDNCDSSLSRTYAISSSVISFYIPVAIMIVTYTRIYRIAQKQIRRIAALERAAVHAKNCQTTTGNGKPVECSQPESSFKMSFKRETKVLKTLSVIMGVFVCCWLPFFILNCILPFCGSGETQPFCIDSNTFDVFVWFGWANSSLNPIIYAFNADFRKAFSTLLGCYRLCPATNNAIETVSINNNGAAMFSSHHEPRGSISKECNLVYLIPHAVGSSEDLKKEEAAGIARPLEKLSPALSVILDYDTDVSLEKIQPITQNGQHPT
# Mac1 fbg enh = CD11b/CD18-fibrinogen binding enhancement; P05107+P11215; K562 CD11b/CD18 adhesion to fibrinogen, ATPlite luminescence; activation, % at 10 µM; 0.07% of 93,000 active; AID 1499;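 active means 10 µM primary screen giving 50% or more activity, confirmed by 40% or more on retest at that dose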
# FAK inh = blocks human focal adhesion kinase activity | Q05397 | biochemical FAK kinase activity assay | inhibition, %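 (tested at 7 µM)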 | 0.84% of 97,000 active | AID 727; in the data active means inhibition above about 19%;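 further: 0% = DMSO and 100% = reference compound high control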
# CD11b adhes inh = inhibitors of human CD11b/CD18 binding to fibrinogen. P05107+P11215. K562 CD11b/CD18 adhesion to fibrinogen, ATPlite luminescence; Mn2+ added to activate the integrin. inhibition, % at 10 µM. 0.54% of 93,000 active. AID 1497;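 active means primary inhibition of 50% or more at 10 µM, then 40% or more on retest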
# DAT uptake mod = changed human dopamine transporter uptake under cocaine IC80. 1.3% of 110,000 active. B-score at 10 µM. LLC-PK1 hDAT cells, [14C]-dopamine uptake with cocaine IC80; actives deviate in either direction. AID 449768. Q01959;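 active means Z score or B-score, a plate-position-corrected score, falls beyond the plate's 99.7% confidence bounds, in either direction; inactive means both scores lie inside the 99.7% bounds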;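 further: scored against the spread of the other compound wells on the same plate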
# PTK2B oligo ant = blocks oligomerization of human Pyk2 in cells | Q14289 | Q293 cells, Pyk2 FERM NanoBiT luminescence; stronger effect = lower value | z-score (the deposit names both 25 µM and 10 µM) | 0.83% of 99,000 active;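 active means Z-score of -3 or lower, scaled per plate to the spread of control and sample wells; inactive means z-score above -3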;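 further: negative z-score means lost luminescence so less FERM oligomerization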
# D1 PAM confirm = D1 receptor (human) allosteric modulation, confirmed; HEK293 D1 CRE-luciferase, dopamine EC30 potentiation; stronger effect = higher value; AID 642; luminescence at 10 µM; 88% of 2,200 active; shares compounds with D1 allo mod;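 active means luminescence in either of two replicates above the same-plate mean plus 3 SD of the low-dose dopamine control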
# D1 no dopamine = activates D1 CRE-luciferase signal without dopamine present | shares compounds with D1 allo mod | HEK293 D1 CRE-luciferase, luminescence, no dopamine; stronger effect = higher value | luminescence at 10 µM | 0.8% of 1,900 active; in the data active means luminescence above about 3900
# Isoprot counter = counter-screen for D1 modulators: isoproterenol response in HEK293 cells; AID 647; calls only at 10 µM; shares compounds with D1 allo mod; 63% of 2,200 active; HEK293 D1 CRE-luciferase, isoproterenol EC30 counter-screen;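 active means luminescence in either replicate above plate mean of wells with a partly effective reference agonist dose plus 3 SD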;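 further: isoproterenol raises cAMP through native beta-adrenoceptor Gs so signal bypasses D1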
# An asterisk follows results filed as active; i = inactive; / = no result given; + = active, no number. The sample as a whole holds a higher share of hits than the screen did.
SMILES,D1 allo mod,Mac1 fbg enh,FAK inh,CD11b adhes inh,DAT uptake mod,PTK2B oligo ant,D1 PAM confirm,D1 no dopamine,Isoprot counter
CCOC(=O)c1c(NC(=O)c2cccnc2)sc(C)c1C,/,/,6,/,-0.27,-0.61,/,/,/
CCOC(=O)CSc1nc2ccc(N3CCOCC3)cc2c(=O)n1Cc1ccc2c(c1)OCO2,7*,20,/,-31,/,/,9824*,1952,+
CC(C)Nc1nc(NC(C)C)nc(N(C)C#N)n1,16*,-1,-6,4,0.49,0.72,21628*,1804,+
COc1cc(OC)c(CN2CCCCCCC2)cc1Br,/,-2,-1,6,-0.44,2,/,/,/
COc1cc2c(cc1NC(=O)CN(C)Cc1nc3ccccc3c(=O)[nH]1)oc1ccccc12,-2.7*,-2,/,-3,1.1,-3.4*,/,/,/
CCOC(=O)c1c(C)nc2c3ccccc3ccn12,5.3*,-1,4,5,-0.11,-0.81,19468*,1592,+
Cc1nc(NC(=O)c2ccc(Cl)cc2)sc1-c1csc(Nc2cccc(F)c2)n1,/,/,2,/,1.7,/,/,/,/
CCOC(=O)c1cnc(SC)nc1Sc1cc(Cl)ccc1Cl,/,1,0,9,-1.2,-1.3,/,/,/
CCOc1ccc(CNC(=O)CCn2c(=O)oc3ccccc32)cc1,5.4*,3,-1,-4,-0.067,0.99,5860,1400,i
Cc1ccc(C2C(C#N)=C(N)Oc3n[nH]c(-c4cccs4)c32)s1 (configuration not stated),4.6*,0,1,-10,0.37,0.06,13468*,1676,i
O=C(O)c1cccc(NS(=O)(=O)c2cccc3nsnc23)c1,/,-2,5,7,-0.94,0.35,/,/,/
O=C(Nc1ncccc1Cl)C(Sc1ccccc1)c1ccccc1 (configuration not stated),/,-3,-1,6,1.7,-0.87,/,/,/
CCOc1ccccc1C1CC(=O)NC2=C1C(=O)CC(C)(C)C2 (configuration not stated),3.3*,-3,2,12,-0.12,0.71,5416,1524,i
CCc1ccc(C2C(C#N)=C(N)SC(N)=C2C#N)s1,7.3*,-8,/,68,0.14,-0.18,8708*,1568,+
CCOc1cc(S(=O)(=O)N2CCN(Cc3ccccc3)CC2)ccc1Br,1.1,4,-2,38,0.022,-1.7,/,/,/
COc1cccc2c(SCC(=O)N/N=C/c3ccccc3)cc(C)nc12,/,11,/,8,/,/,/,/,/
CCOc1cc(C2CC(=O)NC(SCC)=C2C#N)ccc1O (configuration not stated),4.5*,-2,2,-11,-0.36,/,6316*,1704,i
CCCn1c(SCC(=O)NC(=O)NCc2ccco2)n[nH]c1=O,-1,7,9,-14,-0.33,/,/,/,/
COc1ccc(C2=Nn3c(nnc3-c3ccccc3)SC2)cc1OC,29*,-4,-2,-28,0.0067,-1.2,21404*,/,+
CCOC(=O)N1CCN(Cc2nc(N)nc(Nc3ccc(OC)cc3)n2)CC1,/,-2,1,-2,-0.56,-0.01,/,/,/
N/C(=N/O)c1nc(N2CCCCC2)nc(N2CCCCC2)n1,5.2*,/,0,/,1.7,0.32,18416*,1644,+
COc1ccc(-c2[nH]ncc2/C=N\NS(=O)(=O)c2ccc(Cl)cc2)cc1,/,-4,10,1,0.18,-0.53,/,/,/
Cc1cc(C(=O)NCCCN2CC(C)CC(C)C2)n(-c2ccccc2)n1 (configuration not stated),/,-1,3,14,-0.00078,/,/,/,/
Fc1ccc(-n2c(-c3ccco3)nc3nc4ccccc4nc32)cc1,15*,0,1,-15,0.23,-0.45,25288*,1548,+
COCCn1c(C)cc(C2=NNC(=Nc3ccccc3)SC2)c1C,/,-3,9,39,-0.35,0.94,/,/,/
SMILES,D1 allo mod,Mac1 fbg enh,FAK inh,CD11b adhes inh,DAT uptake mod,PTK2B oligo ant,D1 PAM confirm,D1 no dopamine,Isoprot counter
COc1cccc(Cn2nnc3c(=O)[nH]c(C4CCCN(C(=O)c5ccccc5Cl)C4)nc32)c1 (configuration not stated),3*,/,7,/,1.5,-1,9972*,/,+
c1ccc(-c2nc3nonc3nc2-c2ccccc2)cc1,6.8*,0,4,-2,/,0.43,6860*,1656,i
CCOC(=O)c1c(C)nc2sccn12,2.6*,0,/,-13,-0.051,1.7,12992*,1936,i
CCOC(=O)c1ccc(NC(=O)CCC(=O)OC)cc1,0.33,-3,3,7,-1.5,0.31,/,/,/
c1cncc(-c2nnc3n2N=C(c2cccs2)CS3)c1,4.1*,8,4,-19,-0.0035,-0.46,15800*,1740,+
CCOC(=O)C1CCCN(c2nc3ccccc3nc2C(C#N)C(=O)OCC)C1 (configuration not stated),3*,-2,/,1,-0.035,-1.8,8656*,1548,i
CCOC(=O)c1[nH]c2ccccc2c1NC(=O)CC(C)(C)C,0.58,1,9,0,-0.93,/,/,/,/
CC(=O)Nc1ccc(NS(=O)(=O)c2ccc3ccccc3c2)cc1,/,-3,3,10,-0.76,-0.44,/,/,/
c1ccc(-c2csc3ncn4cnnc4c23)cc1,18*,/,10,/,0.73,-0.12,18512*,1700,+
CCCCNC(=O)CS(=O)Cc1nc(-c2cccc(C)c2)oc1C (configuration not stated),0.076,0,0,-1,-0.9,/,/,/,/
CCCCC(=O)Nc1cc2nn(-c3ccc(OC)cc3)nc2cc1C,0.15,0,-2,2,-0.33,0.08,/,/,/
CCc1nc(Nc2ccccc2)c2oc3ccccc3c2n1,/,6,3,-6,-0.79,-1.4,/,/,/
COc1ccc(CNC(=O)C(c2ccc(C)o2)N(C(=O)c2csnn2)c2ccc(C(C)C)cc2)cc1 (configuration not stated),/,-2,2,-5,1.1,-0.89,/,/,/
CCCCc1nc(NCCN2CCOCC2)c(C#N)c2c1COC(C)(C)C2,5.8*,0,-1,10,2.6*,0.59,11452*,1780,+
COc1ccc(C(=O)COC(=O)CCN=C2NS(=O)(=O)c3ccccc32)cc1OC,4.6*,-1,8,2,-0.46,1.6,13264*,1572,+
CCN(C#N)c1nc(NC(C)C)nc(NC(C)C)n1,9.7*,-2,-2,-23,0.0098,0.33,22184*,1544,+
CC(=O)Nc1ccc(S(=O)(=O)Nc2cccc(-c3nc4ccccc4o3)c2)cc1,/,-3,2,28,0.015,-0.68,/,/,/
